Assay outcomes from PubChem.
An excerpt weighted towards active compounds, which were near 3.4% of everything screened.
MITF primary: MITF inhibitors, primary screen, biochemical, AlphaScreen, human. AID 1259374, 2018. inhibition, % at 2.6 µM. Microphthalmia-associated transcription factor (Homo sapiens), O75030. AlphaScreen MITF homodimerization, bead proximity signal. 0.91% of 650,000 active; in the data active = inhibition above about 50%;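 note: 0% = vehicle wells with protein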
FBW7 activator: FBW7 E3 ligase activators, primary screen, biochemical, AlphaScreen, human; AlphaScreen FBW7–phospho-cyclin E peptide binding, activator screen; normalized activity (activation), % at 26.1 µM; 0.13% of 650,000 active; AID 1259310, 2017; in the data active = normalized activity above about 1.9%;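 note: purified mutant Fbw7 with reduced substrate affinity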
Target sequence (Q969H0 whole entry, looked up): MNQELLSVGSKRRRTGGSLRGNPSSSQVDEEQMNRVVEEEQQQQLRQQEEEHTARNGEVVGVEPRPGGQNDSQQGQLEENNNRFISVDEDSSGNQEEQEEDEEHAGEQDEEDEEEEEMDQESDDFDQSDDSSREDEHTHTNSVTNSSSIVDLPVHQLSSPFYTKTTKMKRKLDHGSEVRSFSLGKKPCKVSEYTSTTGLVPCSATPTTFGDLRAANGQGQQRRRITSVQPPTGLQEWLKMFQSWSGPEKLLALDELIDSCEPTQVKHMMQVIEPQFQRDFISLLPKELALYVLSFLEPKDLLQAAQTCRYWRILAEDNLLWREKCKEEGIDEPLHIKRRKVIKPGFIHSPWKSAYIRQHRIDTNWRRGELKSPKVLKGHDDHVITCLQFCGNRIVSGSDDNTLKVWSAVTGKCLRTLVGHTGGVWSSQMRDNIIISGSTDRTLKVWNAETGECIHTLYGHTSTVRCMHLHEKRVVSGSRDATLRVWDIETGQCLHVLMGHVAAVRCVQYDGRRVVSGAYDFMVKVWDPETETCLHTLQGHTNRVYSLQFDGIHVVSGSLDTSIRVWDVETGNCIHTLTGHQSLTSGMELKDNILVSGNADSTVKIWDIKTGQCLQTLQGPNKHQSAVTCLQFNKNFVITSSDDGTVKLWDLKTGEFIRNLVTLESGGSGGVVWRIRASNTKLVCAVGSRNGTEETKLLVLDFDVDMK
TEAD-YAP block: TEAD-YAP interaction inhibition, primary screen, TEAD-YAP interaction inhibitor project, luminescence, HEK-TIYL cells | TEAD-Gal4/YAP UAS-luciferase luminescence | 1.4% of 640,000 active | inhibition, % at 9.12 µM; in the data active = inhibition above about 32%;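 note: 0% = median of test compound wells and 100% = reference inhibitor wells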
GPR151 ag: activators of human GPR151, primary screen, cell-based, PathHunter beta-arrestin, luminescence. G-protein coupled receptor 151 (Homo sapiens), Q8TDV0. PathHunter beta-arrestin GPR151 cells. activation, % at 11.2 µM. 1% of 650,000 active. AID 1508602, 2020; in the data active = activation above about 4.9%;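 note: 0% = median of compound wells and 100% = cells with positive control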
MITF inh conf: MITF inhibitors, retest of hits, confirmation, biochemical, AlphaScreen, triplicate | shares compounds with MITF primary | AlphaScreen MITF homodimerization, biotin/His-MITF beads | inhibition, % at 2.6 µM | 16% of 4,700 active | AID 1259372, 2018;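 active = inhibition above a cutoff derived from the DMSO control wells, cut at about 28% in these data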;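 note: 0% = MITF dimer wells with DMSO only; inhibitors lower the bead chemiluminescence by keeping MITF from dimerizing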
AS interf DR: AlphaScreen optical interference compounds, dose response, counter-screen, biochemical, HTS; shares compounds with MITF primary; AlphaScreen optical interference counterscreen, cell-free; IC50, µM; 6% of 480 active; call rule not given here
AlphaScreen intf2: AlphaScreen optical interference compounds, counter-screen for MITF inhibitor project, biochemical, triplicate | shares compounds with MITF primary | LysRS AlphaScreen counterscreen, signal interference | inhibition, % at 2.6 µM | 7.6% of 4,700 active | AID 1259376, 2018;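 active = inhibition above a cutoff derived from the DMSO control wells, cut at about 30% in these data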
An asterisk follows results filed as active; x = no result shown.

SMILES	MITF primary	FBW7 activator	TEAD-YAP block	GPR151 ag	MITF inh conf	AlphaScreen intf2	others
O=C(COc1ccc(Cl)cc1)NNC(=O)c1ccc(=O)[nH]c1	68*	0	-1	0	-9	-7
CCCNC(=O)c1cnc(Nc2cnccn2)s1	55*	0	-12	-2	3	8
C=CCc1ccc(OCCCCCN2CCOCC2)c(OC)c1	59*	0	-7	3	0	-1
Cc1c(C(=O)Nc2cnc3ccccc3c2)sc2ncn(CC(=O)N3CCCCC3C)c(=O)c12 (configuration not stated)	14	-1	-3	2	x	x
Brc1cccc(-c2nnc(CN3CCCCCC3)o2)c1	3	0	-14	-1	x	x
CCCSc1nnc(CNC(=O)c2ccccc2F)n1-c1cccc(Cl)c1	-7	0	4	1	x	x
CC(C)C(=O)N1CC[C@@H]2[C@H](CCCN2C(=O)c2cccc(F)c2)C1	7	0	11	0	x	x
COc1ccc(CN2CCN(CCOc3ccc([N+](=O)[O-])c(C)c3)CC2)c(OC)c1OC	83*	0	6	0	-2	9
Cn1cccc1CN1CCN(C(=O)c2ccc(F)cc2)CC1	53*	0	4	0	11	18
c1ccc(-c2cnc3ccc(NCc4ccc5c(c4)OCO5)nn23)cc1	2	0	4	0	x	x
Cc1ccc(-c2nc3ccccc3s2)cc1NC(=O)c1cccc(I)c1	8	0	2	1	x	x
Cc1noc(C)c1S(=O)(=O)N1CCCC(C(=O)NC2CS(=O)(=O)CC2Cl)C1 (configuration not stated)	0	0	-9	-1	x	x
Cc1ccc(NC(=O)C2(N3C(=O)CC3c3ccco3)CCCCC2)cc1 (configuration not stated)	68*	0	-5	1	1	17
CCOC(=O)CCn1c(=O)c2c(nc3n(-c4ccccc4CC)c(C)cn23)n(C)c1=O	11	0	-1	1	x	x
COc1cccc(CNCC(=O)NCc2ccc3c(c2)OCO3)c1	60*	0	4	0	9	14
C=CCc1cc(OC)ccc1OCCN1CC(C)OC(C)C1 (configuration not stated)	64*	0	-1	0	20	36*
CCN(CC)CCCC(C)NC(=O)C(=O)c1c(C)n(C)c2ccccc12 (configuration not stated)	4	0	16	0	x	x
Cc1cnc(-c2c(C)noc2C)nc1NCCc1ccc(O)cc1	-6	0	-4	0	x	x
O=C(NCc1ccco1)c1cc([N+](=O)[O-])ccc1N1CCCCC1	14	0	9	3	x	x
COc1ccc(/C=N/n2c(=O)c(C(C)(C)C)nn3cnnc23)c(OC)c1	13	0	7	-2	x	x
C=C(C)CN(CC)Cc1ccccc1[N+](=O)[O-]	43	0	-3	-1	x	x
O=C(c1ccccc1)c1ccc(OCCN2CCOCC2)cc1	83*	0	-14	0	2	4
CN(C)CC(=O)Nc1c2c(nc3c1CCC3)CCCC2	59*	0	-8	-1	0	0
Brc1ccc(-c2nnc3sc(CN4CCCCC4)cn23)cc1	67*	1	-20	1	-2	-3
COc1ccc(CN2CCN(CC3CC=CCC3)CC2)c(OC)c1OC (configuration not stated)	66*	0	12	1	-19	-2
SMILES	MITF primary	FBW7 activator	TEAD-YAP block	GPR151 ag	MITF inh conf	AlphaScreen intf2	others
FC(F)(F)c1ccccc1CN1CCN(Cc2ccccc2Br)CC1	62*	0	8	-2	5	26
c1ccc2c(c1)OC[C@@H](c1nc3ccc(-c4ccncc4)cc3[nH]1)O2	10	0	-35	0	x	x
O=C(NC1CC1)c1ccnc(-c2cccs2)c1	66*	0	-15	0	11	6
N#CC1=C(N)Oc2n[nH]c(-c3ccccc3)c2C1c1ccccc1OC(=O)c1cccc([N+](=O)[O-])c1 (configuration not stated)	12	0	0	0	x	x
CCc1ccc(C2CC(c3ccc(OC)cc3)Nc3nc(N)nn32)cc1 (configuration not stated)	-7	0	4	0	x	x
Cc1nc2ccccc2nc1N/N=C/c1ccc(O)c(C)c1O	-1	0	-14	-1	x	x
CN1CCN(CCCOc2ccc(OCc3ccccc3)cc2)CC1	59*	0	-40	-1	3	5
COc1ccc(OC)c(C2/C(=C(\O)c3ccc(C)cc3)C(=O)C(=O)N2c2nc3ccccc3s2)c1 (configuration not stated)	-4	0	-10	-1	x	x
Cn1c(-c2ccc(F)cc2)cnc1NCc1cccc([N+](=O)[O-])c1	59*	0	-2	0	-4	-5
CC(C)c1ccc(NC(=O)C2CCN(C(=O)NC3CCCCC3)CC2)cc1	-7	0	1	3	x	x
CCC(C)(C)C(=O)Nc1ccc(Cl)c([N+](=O)[O-])c1	8	0	5	0	x	x
COc1ccc(CN2CCN(Cc3ccc4c(c3)OCO4)CC2)cc1OC	82*	0	-1	0	11	9
N#Cc1cnc(=S)[nH]c1N	7	0	11	1	x	x
O=C1c2c(O)ccc(O)c2C(=O)c2c(O)ccc(O)c21	43	0	14	3	x	x
C[C@@H]1NC(=O)[C@H]2CN(C(=O)NCc3ccccc3)CCN2C1=O	71*	0	-2	0	75*	-11	AS interf DR=>6.5
CCOc1nc(OCC#N)nc(N2CCCCC2)n1	5	0	-3	1	x	x
CCc1ccc(OCCCCCn2ccnc2)cc1	53*	0	6	0	-5	-2
CCCC(=O)NC(c1ccc(OC)cc1)c1cc([N+](=O)[O-])c2cccnc2c1O (configuration not stated)	21	0	5	2	x	x
OC(CNCCN1CCOCC1)COC1CCCc2ccccc21 (configuration not stated)	73*	0	7	0	13	15
O=C(/C=C/c1ccccc1)OCCN1CCOCC1	9	1	0	0	x	x
c1ccc(Oc2cccc(Oc3cccc(Oc4cccc(Oc5ccccc5)c4)c3)c2)cc1	-4	0	-6	1	x	x
O=[N+]([O-])c1ccccc1CN1CCC(N2CCN(c3ccccc3F)CC2)CC1	47	0	5	-1	x	x
C=CCNC(=O)N1CCN(Cc2nc3ccccc3n2Cc2ccccc2)CC1	78*	0	-13	2	-4	14
CN(CCC(N)=O)Cc1ccc(F)cc1	56*	0	11	-3	-12	-8
COc1ccc(N=S2CC(C)=C(C)CN2S(=O)(=O)c2ccccc2)cc1 (configuration not stated)	-13	0	-16	4	x	x
Cn1c(=O)[nH]c(=O)c2c1nc(Cl)n2CC(N)=O	82*	0	-1	0	2	10
CSc1ccc(CN2CCN(C(=O)c3ccccc3F)CC2)cc1	40	0	31	0	x	x
CC(=O)NNC(=O)c1cc2sccc2nc1C(F)(F)F	0	0	-8	-1	x	x
CC1(C)C2CCC1(C)C(NCC(O)COc1ccc(C#N)cc1)C2 (configuration not stated)	77*	0	5	-1	-18	-4
CCOc1cc(CN2CCN(Cc3ccc(Cl)cc3)CC2)ccc1OC	61*	0	-4	-1	6	9
